# Rows were chosen to be rich in hits. Some 1.1% of all compounds tested hit in one or more screens of this group.
# Vaccinia Venus – vaccinia inhibition (Venus reporter); Vaccinia virus Venus reporter expression, fluorescence; Potency, µM (doses to about 36.5 µM), for the others: at the top dose activity change, negative = inhibition, most hits filed as inhibitors; 330,000 compounds, 0.46% hits; calls by dose curve; tested in A549 cells; further: nearly all actives have a fitted effect of over 30% in size
# AmpC inh no detg – blocks E. coli AmpC beta-lactamase in detergent-free assay; P00811; Potency, µM (series often up to 57.1 µM), inactives show at the top dose activity change, negative = inhibition, usual class: inhibitors; 330,000 compounds, 0.52% hits; AmpC nitrocefin hydrolysis, absorbance 480 nm, 0.0001% Triton;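 further: plate controls were no compound for no effect and no enzyme for full effect; nearly all actives have a fitted effect of over 20% in size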
# Target sequence (P00811 whole entry, looked up): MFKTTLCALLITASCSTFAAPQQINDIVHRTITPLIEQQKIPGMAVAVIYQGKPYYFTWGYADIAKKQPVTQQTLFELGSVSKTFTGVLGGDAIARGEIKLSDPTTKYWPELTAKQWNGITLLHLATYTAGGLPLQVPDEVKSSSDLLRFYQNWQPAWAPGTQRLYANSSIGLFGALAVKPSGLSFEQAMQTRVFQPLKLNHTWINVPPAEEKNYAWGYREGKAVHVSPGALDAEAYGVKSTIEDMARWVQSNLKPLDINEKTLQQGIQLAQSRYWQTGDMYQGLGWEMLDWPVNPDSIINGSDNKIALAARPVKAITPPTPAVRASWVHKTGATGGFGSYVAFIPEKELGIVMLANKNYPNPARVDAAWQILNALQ
#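 AmpC (5.3 nM in the dispensed reagent) in 20 mM phosphate pH 7.0 with 0.01% (detergent screen) or 0.0001% Triton X-100 was preincubated with compounds for 15 min at room temperature. Nitrocefin was then added from an 800 uM solution, and hydrolysis was followed at 480 nm.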
# VACV mCherry inh – inhibitors of vaccinia virus infection (mCherry reporter signal); Vaccinia virus mCherry reporter infection, fluorescence; Potency, µM (doses to about 36.5 µM), for inactives: top-dose activity change, negative = inhibition, most hits filed as inhibitors; 310,000 compounds, 0.63% hits; calls by dose curve; tested in A549 cells; further: nearly all actives have a fitted effect of over 35% in size
# AmpC inh detg – inhibitors of E. coli AmpC beta-lactamase with detergent; 370,000 compounds, 0.041% hits; Potency, µM (top dose mostly 114 µM), without a hit: at the highest dose activity change, negative = inhibition, hits mostly inhibitors; P00811; AmpC hydrolysis of nitrocefin, absorbance 480 nm, 0.01% Triton;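 further: 0% = no-compound wells and -100% = no-enzyme wells; nearly all actives have a fitted effect of over 25% in size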
#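 20 mM phosphate pH 7.0 + 0.01% (detergent screen) or 0.0001% Triton X-100; 5.3 nM AmpC reagent; cpd preinc 15 min RT; nitrocefin (800 uM stock) to start; A480 q20 s × 4 min; Activity was normalised to no-enzyme and no-compound control wells.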
# Active calls of the source: *; i = inactive; u = inconclusive; x = not tested or not shown. Unless noted, the call rests on the fitted dose curve; in most records, active means well fitted curve in the direction sought with a large enough effect; inconclusive means small, poorly fitted or top-dose-only effect, or another doubt; inactive means no such curve, though single readings can be large; an effect the other way counts as inactive or inconclusive. Unless noted, on the % scale 0 is the no-effect control and ±100 the full control effect; potency means the concentration at half of the fitted maximal effect.
SMILES,Vaccinia Venus,AmpC inh no detg,VACV mCherry inh,AmpC inh detg
N#CN=c1snc(-c2ccccc2)n1-c1ccc(Cl)cc1,3.5µM*,x,5.6µM*,x
COC(=O)C1=C(C)OC(N)=C(C#N)C1c1ccc(OC)c(CSc2ccccn2)c1 (stereo not drawn),x,0.22µM*,x,1%
COc1cccc(NC(=O)c2cc(Cl)nnc2Cl)c1,u,-16%,6.3µM*,-19%
Cc1ccc(C(=O)N[C@@H](C)CN2C3=NC[C@H](Cc4ccccc4)N3C[C@H]2Cc2ccc(O)cc2)cc1Br,13µM*,51%,u,1%
Cc1nc(S(=O)(=O)c2ccc(Cl)cc2)c(NCc2ccccc2)o1,-2%,-55%,-10%,56µM*
Cc1noc(-c2ccc(N(C)Cc3ccccc3)c([N+](=O)[O-])c2)n1,2%,x,0%,-4%
O=S(=O)(c1ccccc1)N1N=C(c2ccc(O)cc2)CC1c1ccco1 (stereo not drawn),x,14µM*,x,1%
Cc1cccc(N2CCN(C(=O)C(Cc3ccccc3)NC(N)=O)CC2)c1C (stereo not drawn),x,96%,x,-3%
COc1ccc(CCn2c(C)cc(C(=O)COC(=O)c3ccc(NC(=O)CC#N)cc3)c2C)cc1,x,18µM*,x,-7%
Cc1ccc(NN2C(=O)C=CC2=O)cc1,-9%,-9%,-9%,-14%
COc1ccc(Br)cc1/C=C/C(=O)c1ccc(NC(C)=O)cc1,5.6µM*,42%,4.5µM*,-7%
C#CCOCCOCCOCCNc1nc(N2CCN(C(=O)CCCCCCCCCCNC(=O)[C@H]([C@@H](C)CC)n3cc(CCCCCN)nn3)CC2)nc(N2CCN(C(=O)CCCCCCCCCCNC(=O)[C@@H]([C@H](C)O)n3cc(C)nn3)CC2)n1,11µM*,295%,u,12%
CCc1cccc(NC(=O)Nc2cccs2)c1,-12%,16µM*,x,-3%
O=C(CSc1nnnn1-c1ccccc1Cl)Nc1ccc2c(c1)OCCO2,-3%,32µM*,-4%,-2%
O=C(Nc1nccs1)c1c(O)c2c([nH]c1=O)CCCC2,-4%,-10%,i,-5%
O=C(CSc1nc2ccccc2n1CCc1ccccc1)c1ccc(O)c(O)c1,-25%,16µM*,i,2%
O=C(/C=C/c1cc(Br)ccc1O)c1ccco1,-12%,-40%,u,9%
Cc1ccc(CNC(=O)CSc2ccc(-c3ccccn3)nn2)cc1,u,-12%,7.1µM*,6%
CCc1ccc(/C=C/C(=O)c2cc(Br)ccc(=O)c2O)cc1,u,28µM*,x,-7%
COc1ccccc1C1CN(Cc2cccn2-c2ncccn2)Cc2ccccc2O1 (stereo not drawn),9%,x,0%,x
COc1cc(=O)n2c(c1C(=O)NCc1ccsc1)CCN(Cc1nc3ccccc3[nH]1)CC2,-15%,x,-9%,x
CCCOCc1ccc(O)c2ncccc12,u,-9%,u,-7%
Cc1ccc(S(=O)(=O)N2CCN(CCC#N)CC2)cc1,9%,-6%,-13%,6%
O=C(CCN1CCOCC1)c1ccc(N2CCCCC2)cc1,u,0%,u,6%
COc1cccc(/C=N/NC(=O)c2cc(-c3cccn3C)n[nH]2)c1,x,13µM*,x,-14%
SMILES,Vaccinia Venus,AmpC inh no detg,VACV mCherry inh,AmpC inh detg
Cc1cnc(C)c(-c2cccc3c2OC(CNC(=O)CN2C(=O)c4ccccc4C2=O)C3)n1 (stereo not drawn),-14%,x,i,x
CCOc1ccccc1Nc1nc(-c2sc(C)nc2C)cs1,u,115%,3.5µM*,4%
Cc1ccc(CC(=O)Nc2nc3c(s2)CCCC3)cc1,-6%,-31%,8.9µM*,-2%
C/C(=N\NC(N)=S)c1ccc2c(c1)OCCO2,u,-25%,u,-5%
Cc1ccc2nc(N/C(=N/S(=O)(=O)c3cccs3)c3ccccc3Cl)sc2c1,-4%,13µM*,-3%,-13%
O=C(Nc1cccc([N+](=O)[O-])c1)c1ccc([N+](=O)[O-])o1,u,x,-16%,x
Cc1cc(SCC(=O)N/N=C/c2ccc(O)c(O)c2)nc2ccccc12,2%,-47%,u,-11%
O=C(CN1CCOCC1)NN=Cc1ccc([N+](=O)[O-])o1,-7%,x,3%,x
CCOC(=O)c1sc(NC(=O)C2CC2)cc1C,-13%,-24%,-39%,-7%
O=C(CCl)NCc1cc(-c2ccc(Cl)cc2)no1,u,1%,10µM*,1%
COc1cccc(/C=N/NC(=O)c2c(-c3ccccc3)noc2C)c1O,u,u,10µM*,-13%
Cc1occc1C(=O)Nc1cccc(-c2nc(CNC(=O)c3ccc4ccccc4n3)c(C)o2)c1,-21%,x,-3%,x
CSc1ccccc1C(=O)NCC1Cc2cccc(-c3ncccc3C)c2O1 (stereo not drawn),-16%,x,i,x
Cc1ccc(-c2nc(NC(=O)c3nn(C)cc3[N+](=O)[O-])sc2C)cc1,x,-4%,x,u
Cc1ccc(S(=O)(=O)N(C)c2ccc(OCC(=O)Nc3nnc(C4CC4)s3)cc2)cc1,-10%,14µM*,i,-2%
COc1ccc(OC)c(NC(=O)c2cc(-c3cc(C)ccc3O)n[nH]2)c1,11µM*,-29%,10µM*,5%
Cc1cnc(-n2ncc(C(=O)NCCN3CCOCC3)c2C(C)C)nc1-c1ccc(F)cc1,-2%,x,-3%,x
O=C1/C(=C\c2ccc(O)c(O)c2)SC(=S)N1Cc1ccccc1,i,11µM*,i,-5%
CC(O)(COc1ccccc1)c1ccc2c(c1)CN(Cc1ccccn1)CCO2 (stereo not drawn),-5%,x,-9%,x
Cc1ccc(NC(=O)/C(C#N)=C/c2cc(C)n(-c3ccc(N4CCOCC4)c([N+](=O)[O-])c3)c2C)c(C)c1,1%,-9%,i,-7%
CC(C)(C)NS(=O)(=O)c1ccc(Oc2ncc(C(F)(F)F)cc2Cl)cc1,u,5µM*,u,-5%
O=Cc1ccc2[nH]ccc2c1,-5%,x,-15%,x
CC(Oc1ccccc1)C(=O)Nc1nc(-c2ccccn2)cs1 (stereo not drawn),u,-19%,7.1µM*,-4%
CN(/N=C/c1ccc(O)cc1O)c1nc(-c2ccccc2)cc(-c2ccccc2)n1,20µM*,-16%,u,-1%

# Compound activity: PubChem BioAssay, National Center for Advancing Translational Sciences (NCATS)
